# Results from paper PMC5540273 (PLoS ONE, 2017).
# Assays:
# Settings in all cases: concentration: 1 μM,replicates: in singlicate; n = 1
# ASK2 = system: T1, ASK2
# T1 construct: gene MAP3K6
# AURKA = system: AURKA
# AURKB = system: AURKB
# AURKC = system: AURKC
# AXL = system: AXL
# BIKE = system: T2, BIKE
# T2 construct: gene BMP2K
# BLK = system: BLK
# BMPR1A = system: BMPR1A
# BMPR1B = system: BMPR1B
# BMPR2 = system: BMPR2
# 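Further: KINOMEscan kinase panel screen.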
Structure (SMILES),%Inh (ASK2) [%],%Inh (AURKA) [%],%Inh (AURKB) [%],%Inh (AURKC) [%],%Inh (AXL) [%],%Inh (BIKE) [%],%Inh (BLK) [%],%Inh (BMPR1A) [%],%Inh (BMPR1B) [%],%Inh (BMPR2) [%]
O=C(NCCNc1ccnc(NCc2ccc(F)cc2)n1)c1cc2ccccc2s1 [GSK1379944],0,66,34,27,0,27,20,0,0,14
NC(=O)c1cc(-c2ccccc2)cc2c(C3CCNCC3)c[nH]c12 [GSK301362],2,6,1,57,47,65,16,28,0,4
C=CC(=O)Nc1cc2c(Nc3ccc(F)c(Cl)c3)ncnc2cc1OCCCN1CCOCC1 [GW781483],0,25,0,20,53,22,99.6,0,0,15
Cc1cc2cn[nH]c2cc1-c1cccc2c(N)c(C(N)=O)nnc12,95.6,90,97.3,79,15,75,91.5,25,88,96.5
O=C(NCCCN1CCOC1=O)c1cnc(NCc2cc(Cl)ccc2Cl)nc1NC1CCCC1,0,17,14,15,61,12,22,16,0,0
CCN(CC)CCOc1ccc(Nc2ncc3cc(-c4c(Cl)cccc4Cl)c(=O)n(C)c3n2)cc1 [SB-601273],0,62,47,95.4,93.7,58,99.3,100,100,24
Nc1nc(Nc2ccccc2)cc(-c2ccc3c(N)n[nH]c3c2)n1 [GSK2225749],0,,19,47,0,98.9,0,0,0,4
Cc1n[nH]c2ccc(-c3cc(OC[C@@H](N)Cc4ccccc4)cnc3-c3ccoc3)cc12.O=C(O)C(F)(F)F.O=C(O)C(F)(F)F [GSK507358],4,0,0,0,0,81,6,0,0,14
Cl.Oc1cc(-c2nc(-c3ccccc3)[nH]c2-c2ccncc2)ccc1Cl [SB-386023],27,22,19,0,42,3,48,9,61,32
CC(C)N1C(=O)Cc2cc(Nc3ncc(C(F)(F)F)c(NCc4cccc(S(C)(=O)=O)c4)n3)ccc21,0,97.3,81,43,30,68,0,0,21,17
Cc1ccc2c(-c3ccncc3)c(-c3ccc(F)cc3)nn2c1.Cl [GW461484],0,8,0,14,0,19,3,0,0,11
CNC(=O)c1ccccc1Sc1ccc2c(/C=C/c3ccccn3)n[nH]c2c1,0,97.9,99.6,66,,89,0,35,0,0
COc1ccc(C[C@@H](CN)NC(=O)c2cc(Br)c(-c3ccnc4[nH]ccc34)s2)cc1.Cl.Cl [GSK1389063],16,80,86,92.4,95.2,94,0,0,0,73
C[C@@H]1CCN(C(=O)CC#N)C[C@@H]1N(C)c1ncnc2[nH]ccc12,0,0,0,3,0,17,,53,0,0
CN(C)CCOc1ccc(-c2cc(-c3c[nH]nc3-c3ccccn3)ccn2)cc1 [GW835314],24,0,5,12,49,4,14,13,74,69
CCN(CC)CCCCNc1ncc2cc(-c3c(Cl)cccc3Cl)c(NC(=O)NC(C)(C)C)nc2n1,0,10,0,10,68,9,99.8,55,99.9,20
Cl.Cl.NC[C@H](CC1CCCCC1)NC(=O)c1cc(Br)c(-c2ccnc3[nH]ccc23)s1 [GSK1581427],17,63,62,95,86,100,0,0,0,8
C[C@@H](Oc1cc(-c2cnn(C3CCNCC3)c2)cnc1N)c1c(Cl)ccc(F)c1Cl,0,98.6,98.3,86,98.1,86,58,18,79,17
CC(C)Nc1cc(-c2ccc3c(N)n[nH]c3c2)nc(N)n1 [GSK2221681],0,,0,40,0,90.7,3,0,0,0
Cc1occc1-c1nc(N)c(OC[C@@H](N)Cc2c[nH]c3ccccc23)cc1-c1cc2c(C)n[nH]c2cn1 [GSK1660450],26,0,0,51,0,74,23,0,0,0
Cc1ccc(-n2nc(C(C)(C)C)cc2NC(=O)Nc2ccc(OCCN3CCOCC3)c3ccccc23)cc1 [GW839464],0,0,1,0,12,0,19,26,4,6
Cc1cc(C(=O)Nc2ccc(Oc3ccc4nc(NC(=O)C5CC5)cn4n3)cc2)nn1-c1ccccc1,0,0,66,65,79,18,55,3,0,0
Cl.Cl.Nc1nc(-c2ccc3c(N)n[nH]c3c2)cc(N2CCCC(NC(=O)c3ccccc3)C2)n1 (stereo not shown) [GSK2286775],11,,96.4,92.9,80,80,0,0,0,0
CCn1c(-c2nonc2N)nc2c(C#CC(C)(C)O)nc(OCCN)cc21.Cl.Cl [GSK902056],20,27,38,0,0,20,7,6,0,3
CN(C)CC(O)COc1ccc(Nc2nccc(-c3cnn4nc(N5CCOCC5)ccc34)n2)cc1 (stereo not shown) [GW767488],44,65,84,70,28,93.6,0,18,58,42
C[C@H]1Oc2cc(cnc2N)-c2c(nn(C)c2C#N)CN(C)C(=O)c2ccc(F)cc21,0,7,4,0,42,0,31,2,0,0
Cl.Cl.NC[C@H](Cc1ccc(C(F)(F)F)cc1)NC(=O)c1cc(Br)c(-c2ccnc3[nH]ccc23)s1 [GSK1487252],0,30,61,67,69,50,0,0,0,0
